Reference: PubChem BioAssay AID588689 (Southern Research Specialized Biocontainment Screening …, 2011)
Hit rate of the full screen: of about 340,000 compounds, about 1,000 (0.29%) were called active. Cut-off read from the data, not from the text of the source: inconclusive = inhibition above about 29% without an active follow-up result; inactive = below that. A selection follows. Measured potencies and affinities stand elsewhere.

Biological target: Genome polyprotein (Dengue virus type 2 (strain 16681-PDK53)) (UniProt P29991)
Assay: flavivirus cap methylation enzyme inhibition – biochemical, confirmation dose response, primary screen (AID 588689)
Conditions: Dengue-2 NS5 methyltransferase capping enzyme assay, at 25 µM, stronger effect = higher value
[1] = measured here: pilot screen replicate inhibition

## Cn1ncc([N+](=O)[O-])c1C(=O)Nc1cccc2ccccc12
  inhibition: -4.99% (inactive)

## CC(C)CN(C(=O)COC(=O)CCCc1c[nH]c2ccccc12)c1c(N)n(Cc2ccccc2)c(=O)[nH]c1=O
  inhibition: 1.62% (inactive)

## Clc1ccc(OCCn2cnc(Cl)c2Cl)cc1
  inhibition: 2.87% (inactive)

## Cc1cccn2cc(CCNC(=O)c3ccc(Br)o3)nc12
  inhibition: 3.48% (inactive)

## O=C1COCCOCCOCCOCC(=O)NCCN1
  inhibition: -2.15% (inactive)

## CCOC(=O)C1=CN(Cc2ccco2)S(=O)(=O)N(C)C1c1ccc(C(F)(F)F)cc1 (stereo not given)
  inhibition: -11.6% (inactive)
[1]
  inhibition: -0.605%

## O=C(CSc1nnc(Cc2ccccc2)o1)NCCN1C(=O)CSC1=O
  inhibition: -7.38% (inactive)

## CCCCc1ccc(/C=C(\C#N)C(N)=S)s1
  inhibition: 0% (inactive)

## CCc1ccc(/C=C(/C#N)C(N)=S)s1
  inhibition: 0% (inactive)

## Cc1ccc(N2C(=O)CC(Nc3ccc(Cl)c(S(=O)(=O)N(C)C)c3)C2=O)c(C)c1 (stereo not given)
  inhibition: -11.6% (inactive)

## Cc1ccc(S(=O)(=O)NCCOCCNS(=O)(=O)c2ccc(C)cc2)cc1
  inhibition: -4.78% (inactive)

## CC(C)C(C(=O)O)N1C(=O)/C(=C/C=C/c2ccco2)SC1=S (stereo not given)
  inhibition: 42.9% (inactive)

## CCC(C(=O)O)N1C(=O)/C(=C/c2cccn2C)SC1=S (stereo not given)
  inhibition: -25.5% (inactive)

## CC(C)C(C(=O)O)N1C(=O)/C(=C/c2cccn2C)SC1=S (stereo not given)
  inhibition: -19.5% (inactive)

## CC(/C=C1\SC(=S)N(NC(=O)c2ccncc2)C1=O)=C\c1ccccc1
  inhibition: 21.6% (inactive)

## CC(/C=C1\SC(=S)N(CC(=O)N2CCN(c3ccccc3)CC2)C1=O)=C\c1ccccc1
  inhibition: -0.73% (inactive)

## CC(/C=C1\SC(=S)N(CC(=O)O)C1=O)=C\c1ccccc1
  inhibition: 26% (inactive)

## CC(/C=C1\SC(=S)N(CCC(=O)Nc2ccc(O)cc2)C1=O)=C\c1ccccc1
  inhibition: 1.3% (inactive)

## CCOC(=O)c1c(C)[nH]c(C(=O)OCC(=O)NC2(C#N)CCCCC2)c1C
  inhibition: -11.6% (inactive)

## O=c1n(Cc2ccccc2F)c2ccccc2n1Cc1ccccc1F
  inhibition: -3.2% (inactive)

## FC(F)(F)c1ccccc1/C=N/n1c(C2CCCCC2)n[nH]c1=S
  inhibition: 10.6% (inactive)

## COc1ccc(N=C2SC(C(=O)O)CC(=O)N2C)cc1 (stereo not given)
  inhibition: 0.68% (inactive)

## COc1cccc(NC(=O)CN(C)C(=O)c2cccc(S(=O)(=O)N3CCN(c4ccccc4)CC3)c2)c1
  inhibition: -6.1% (inactive)

## O=C(COc1ccc(S(=O)(=O)N2CCCCC2)cc1)NCC1CCCO1 (stereo not given)
  inhibition: -5.9% (inactive)

## Cc1nnc(NCCc2ccccc2)c2ccccc12
  inhibition: -6.68% (inactive)

## O=C(/C=C/c1cccc([N+](=O)[O-])c1)OCC(=O)N1CCN(C(=O)c2ccco2)CC1
  inhibition: 0.39% (inactive)

## COc1cccc(NC(=O)C2CCCN2C(=O)Nc2ccccc2F)c1 (stereo not given)
  inhibition: -4.94% (inactive)

## Oc1ccc2ccccc2c1CN1CCN(C/C=C/c2ccccc2)CC1
  inhibition: -14.3% (inactive)

## CC(/C=C1\SC(=S)N(CCCC(=O)Nc2ccc(C(=O)O)cc2)C1=O)=C\c1ccccc1
  inhibition: 11.7% (inactive)

## O=C(O)c1ccc(N2C(=O)/C(=C/C=C/c3ccccc3)SC2=S)cc1
  inhibition: 16% (inactive)

## COc1ccc(NC(=O)CN(C)C(=O)c2cccc(S(=O)(=O)N3CCN(C)CC3)c2)cc1
  inhibition: -5.07% (inactive)

## CCOC(=O)c1c(NC(=O)C2C3C=CC(C3)C2C(=O)O)sc2c1CCCC2 (stereo not given)
  inhibition: 4.37% (inactive)

## CCOC(=O)c1c(NC(=O)C2C3CCC(O3)C2C(=O)O)sc2c1CCC(CC)C2 (stereo not given)
  inhibition: 4.42% (inactive)

## CCOC(=O)c1c(NC(=O)C2C3C=CC(C3)C2C(=O)O)sc2c1CC(C)CC2 (stereo not given)
  inhibition: 7.29% (inactive)

## CCOC(=O)c1c(NC(=O)C2C3C=CC(C3)C2C(=O)O)sc2c1CCC(C)C2 (stereo not given)
  inhibition: -2.91% (inactive)

## COc1cc2c(cc1OC)C(C(N)=O)NCC2 (stereo not given)
  inhibition: 0.81% (inactive)

## O=C(CN1CCN(c2ccccc2F)CC1)c1ccc(O)c(O)c1
  inhibition: 6.62% (inactive)

## CNS(=O)(=O)c1cccc(C(=O)OCC(=O)Nc2ccc(OC)cc2[N+](=O)[O-])c1
  inhibition: 6.24% (inactive)

## CCCCC(=O)Nc1cc(Cl)ccc1C(=O)O
  inhibition: 1.56% (inactive)

## COc1ccc(Nc2ccc(Cl)cc2)c(C(=O)O)c1
  inhibition: 9.44% (inactive)

## COc1ccc(NC(=O)Cc2ccc(Cl)cc2Cl)cn1
  inhibition: -4.71% (inactive)

## CCC(=O)Nc1cc(Cl)ccc1C(=O)O
  inhibition: -5.46% (inactive)

## CC(C)(C)c1ccc(S(=O)(=O)N2CCN(c3ncccn3)CC2)cc1
  inhibition: -5.15% (inactive)

## O=C(OCCCOC(=O)c1cc[n+]([O-])cc1)c1cc[n+]([O-])cc1
  inhibition: -7.73% (inactive)

## CN(C)/C=C1\C(=O)N(c2ccc(Oc3ccccc3)cc2)CS1=O (stereo not given)
  inhibition: -8.86% (inactive)
[1]
  inhibition: 4.42%

## C=CCN1C(=O)C(Cc2ccc(F)cc2)S/C1=N/N=C/c1cccs1 (stereo not given)
  inhibition: -3.47% (inactive)

## Cc1cccc(C(=O)Nc2sc3c(c2C(=O)O)CCCC3)c1
  inhibition: 2.61% (inactive)

## O=C(Nc1sc2c(c1C(=O)O)CCC2)c1cccc(Cl)c1
  inhibition: 15.2% (inactive)

## CC(=O)c1cccc(NC(=O)C23CC4CC(C2)CC(n2cncn2)(C4)C3)c1
  inhibition: -0.64% (inactive)

## NCCCC[C@@H](C(=O)NCCCCCCCCCCC(=O)N1CCNCC1)n1cc(CCCC(=O)O)nn1
  inhibition: -0.8% (inactive)

## Cc1cc2ccccc2n2c(SCC(=O)N3CCOCC3)nnc12
  inhibition: -8.09% (inactive)

## COc1ccc(CNC(=O)C(C)OC(=O)CCN2C(=O)C3CC=CCC3C2=O)cc1 (stereo not given)
  inhibition: 2.89% (inactive)

## CC1Cc2ccccc2N1C(=O)CSc1ncccn1 (stereo not given)
  inhibition: -4.43% (inactive)

## C=CCOc1ccc(/C=C\c2nc(O)c([N+](=O)[O-])c(=O)[nH]2)cc1OC
  inhibition: 0.57% (inactive)

## COc1cc(Br)cc(/C=C/c2ccc3cccc(O)c3n2)c1OC
  inhibition: 13.2% (inactive)

## COc1ccc2cc(/C=N/NC(=O)CSCc3ccc([N+](=O)[O-])cc3)c(Cl)nc2c1
  inhibition: 4.46% (inactive)

## CCSc1nnc2c(n1)OC(C)(C)Nc1ccccc1-2
  inhibition: -5.52% (inactive)

## c1ccc(CSc2nnc3c(n2)OC(c2ccco2)Nc2ccccc2-3)cc1 (stereo not given)
  inhibition: -0.8% (inactive)

## CSc1nnc2c(n1)OC1(Nc3ccccc3-2)C(=O)Nc2ccccc21 (stereo not given)
  inhibition: 3.9% (inactive)

## Cc1ccc(SCc2[nH]nc3c2C2(C(=O)Nc4ccc(F)cc42)C(C#N)=C(N)O3)cc1 (stereo not given)
  inhibition: 2.51% (inactive)
[1]
  inhibition: 3.94%

## O=C(CSc1nnc(Cc2ccccc2)n1-c1ccc(Cl)cc1)N1CCOCC1
  inhibition: -3.47% (inactive)

## N=C1C(c2ccccc2)=C(O)C2CCc3ccccc3N12 (stereo not given)
  inhibition: -2.07% (inactive)

## CC(=O)N1CCN(c2ccc([N+](=O)[O-])cc2C#N)CC1
  inhibition: -1.43% (inactive)

## O=C1NC(=O)N(Cc2ccccc2)C1=O
  inhibition: 0% (inactive)

## O=C1N/C(=C/c2cccn2-c2ccc(F)cc2)C(=O)N1Cc1ccccc1
  inhibition: -0.68% (inactive)

## O=C(CN1CCN(c2ccc(F)cc2)CC1)c1ccc2c(c1)OCO2
  inhibition: -2.07% (inactive)

## CC(=O)OC1C([N+]2(C)CCCCC2)C[C@H]2C3CC[C@H]4C[C@H](OC(C)=O)C([N+]5(C)CCCCC5)CC4(C)[C@H]3CCC12C (stereo not given in full)
  inhibition: -1.47% (inactive)

## O=C1C(SCCO)=C(SCCO)C(=O)c2ccccc21
  inhibition: -3.66% (inactive)

## Cn1c(SCc2ccccc2)nccc1=O
  inhibition: 1.94% (inactive)

## COc1ccc(Nc2ncnc3sc(-c4ccccc4)cc23)cc1
  inhibition: -5.46% (inactive)

## Cc1ccc(S(=O)(=O)NN2C(=O)/C(=C/c3ccccn3)SC2=S)cc1
  inhibition: 14% (inactive)

## CCN1C(=O)/C(=C/c2cccs2)S/C1=N\S(=O)(=O)c1ccc(C)cc1
  inhibition: -2.56% (inactive)

## O=C(NN1C(=O)/C(=C/c2cccs2)SC1=S)c1ccccc1
  inhibition: -1.93% (inactive)

## O=C(NN1C(=O)/C(=C/c2cccs2)SC1=S)c1ccncc1
  inhibition: -4.6% (inactive)

## Cc1cc(C)cc(OCC(=O)N/N=C/c2ccccn2)c1
  inhibition: 6.27% (inactive)

## COc1cc2c(cc1OC)C(c1cccs1)N(C(=S)NC(C)C)CC2 (stereo not given)
  inhibition: -5.35% (inactive)

## Cc1ccc(-c2nnn(CC(=O)N(Cc3ccccc3)C(C(=O)NC(C)(C)C)c3ccncc3)n2)o1 (stereo not given)
  inhibition: -0.68% (inactive)

## Cc1cccc(C)c1OCC(O)Cn1c2ccccc2c2ccccc21 (stereo not given)
  inhibition: -10.5% (inactive)

## CCCc1c(C)c2ccccc2[nH]c1=O
  inhibition: -1.65% (inactive)

## Cc1ccc(C(=O)O)cc1NS(=O)(=O)c1ccc2c(c1)oc(=O)n2C
  inhibition: -6.53% (inactive)

## Cc1cc(C)cc(N2C(=O)C=CC2=O)c1
  inhibition: -24.7% (inactive)

## O=C(O)c1cccc(N2C(=O)c3ccc4c5c(ccc(c35)C2=O)C(=O)N(c2cccc(C(=O)O)c2)C4=O)c1
  inhibition: 16.5% (inactive)

## O=C(O)c1cccc(N2C(=O)C3CC=CCC3C2=O)c1 (stereo not given)
  inhibition: -1.37% (inactive)

## O=C(O)c1cc(C(=O)O)cc(N2C(=O)CSC2=S)c1
  inhibition: -4.42% (inactive)

## N/C(=N\OC(=O)Oc1ccccc1)c1ccc(Cl)cc1
  inhibition: 2.93% (inactive)

## COc1ccc(CNC(=O)c2cc(=O)c3cc(C)cc(C)c3o2)cc1
  inhibition: -5.29% (inactive)

## O=[N+]([O-])c1ccc(SCc2c(F)cccc2Cl)nc1
  inhibition: -6.18% (inactive)

## O=C(O)/C=C/C(=O)Nc1ccc(C(=O)c2ccccc2)cc1
  inhibition: -4.59% (inactive)

## O=C(O)/C=C/C(=O)Nc1ccc(-c2ccccc2)cc1
  inhibition: -12.6% (inactive)

## CC(C)CN(C(=O)CCCSc1nc2ccccc2[nH]1)c1c(N)n(Cc2ccccc2)c(=O)[nH]c1=O
  inhibition: 2.91% (inactive)

## CC1(C)Cc2c(sc3[nH]c(=S)[nH]c(=O)c23)CO1
  inhibition: -1.64% (inactive)

## CCC1(C)Cc2c(sc3[nH]c(=S)[nH]c(=S)c23)CO1 (stereo not given)
  inhibition: -4.57% (inactive)
